According to PubChem BioAssay (NCI):
This is part of a sample that, as a whole, favours compounds with a hit. Of some 83,000 tested, about 20% had one in any assay.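 Compound tested at a single concentration for 48 hours in 96-well plates; a percent growth value below 10 was scored as active.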 Values without a mark were called inactive. Calls of active or inactive are those of the source.

What follows are molecules tested on NCI-H23 lung (assay: NCI-60 one-dose screen, 48 h (100 = growth as untreated, 0 = no growth, -100 = all killed)). Settings: 10 µM unless noted.
Method: Growth inhibition of the NCI-H23 human Non-Small Cell Lung tumor cell line is measured as a screen for anti-cancer activity. Cells are grown in 96 well plates and exposed to the test compound for 48 hours. Compounds are tested at a single concentration, which is 10^-5 M for most compounds. The reported endpoint is percent growth (GI% or GIPRCNT), where numbers from 0 - 100% represent growth inhibition, and numbers from -100% - 0 represent cell death. For example, a value of 40 represents 60% growth inhibition. A value of 0 means no net growth occurred over the course of the experiment. A value of -40 indicates 40% of cells at the beginning of the experiment died by the end of the experiment. A value of -100 means all cells are dead at the end of the experiment.
NCI-60 Human Tumor Cell Lines Screen was performed using the standard one-dose NCI protocol, which is described in more detail at https://dtp.cancer.gov/discovery_development/nci-60/default.htm.
Compounds with GIPRCNT values below 10 were considered active. Activity score was based on GIPRCNT using the following formula: […]
Score is 0 for GIPRCNT values of 100 or above, 50 for GIPRCNT values of 0, and 100 for GIPRCNT values of -100.

| Structure (SMILES) | growth |
| --- | --- |
| COc1cccc(-c2nn(-c3ccccc3)cc2-c2ccnc(NCCCNC(=O)Nc3ccc(Cl)c(Cl)c3)c2)c1 | 15.1% |
| Cc1c(Cl)cc(-n2c(=O)c3ccccc3c3ccccc3c2=O)cc1Cl | 97.6% |
| CCCCCc1nc2c(c3c1CCCC3)CCCC2 | 73.4% |
| O=c1c2c3c(sc2nc(N/N=C/c2ccc(Br)cc2)n1Cc1ccccc1)CCCC3 | 68.2% |
| CCCCCCCCCCCCCCCCCC1=NCCN1CCOC1=C(Cl)C(=O)c2ccccc2C1=O | 79.4% |
| CCN(CC)c1ccc2nc3c4ccccc4c(=NC(=O)c4ccccc4-c4c5ccc(N(CC)CC)cc5[o+]c5cc(N(CC)CC)ccc45)cc-3oc2c1 | 10.9% |
| Fc1c[c-]c(-c2ccccn2)c(F)c1.[CH3-].[Pt+2].c1ccc(P(C[PH+](c2ccccc2)c2ccccc2)c2ccccc2)cc1 | -51.1% (active) |
| Cc1ccc(S(=O)(=O)n2cc(CNc3ccc(N4CCOCC4=O)cc3)c3ccccc32)cc1 | 87.8% |
| C=CCSc1nc2ccccc2cc1/C=N/O | 81.9% |
| O=C(Nc1ccccc1-c1nc2ccccc2c(=O)[nH]1)c1cc2ccccc2[nH]1 | 82.4% |
| CC(C)(C)C(CCc1ccc(Cl)cc1)N1CCN(C2CCCCC2)CC1 (stereo not given) | 47.5% |
| COCN1CCC2N(COC)CCC3N(COC)CCC1N23 (stereo not given) | 105% |
| CCN1C(=O)N(CC)C2C1NN=c1s/c(=C\c3cccs3)c(=O)n12 (stereo not given) | 36.4% |
| O=C1c2cccc(NCCN=Cc3cc([N+](=O)[O-])ccc3O)c2C(=O)c2c(NCCN=Cc3cc([N+](=O)[O-])ccc3O)cccc21 | 75% |
| COc1ccc(-c2ccc3c(c2)sc2nc(-c4ccc(F)cc4)cn23)cc1 | 81.1% |
| CC(=O)c1ccc(NCC(=O)Nc2ccccn2)cc1 | 96.4% |
| Fc1ccc(CNc2c3ccccc3nc3ccccc23)cc1F | 35.2% |
| FC(F)(F)c1cc(Nc2ccc3cc(OCCCN4CCOCC4)ccc3n2)ccc1Cl | 36% |
| CS(=O)(=O)c1ccc(Nc2nc(N[C@H]3CCCC[C@H]3N)nc3cc[nH]c(=O)c23)cc1 | -5.38% (active) |
| COc1nc2c(c(=O)n1C)CN(c1ccccc1)C(=O)CN2C | 56.9% [100 µM] |

| Structure (SMILES) | growth |
| --- | --- |
| NC(N)=Nc1nc2ccccc2n2c1nc1ccccc12 | 36.3% |
| CNS(=O)(=O)c1n[nH]nc1-c1cc(C(C)(C)C)c(O)c(C(C)(C)C)c1 | 105% |
| CNC(=O)c1cc(Oc2cccc3nc(Nc4ccc(F)c(Cl)c4)ccc23)ccn1 | 70% |
| COC(=O)c1c2c(c(C)[n+]([O-])c1C)C(=O)C(NCc1ccc(F)cc1)=CC2=O | 31% |
| COc1cc(/C=C/C(=O)c2c(C)nc3ccccc3c2C)ccc1OCCCN1CCN(C(=O)c2ccco2)CC1 | 58.1% |
| Cc1cc(C)c(-c2c(C)cc(C)cc2CBr)c(CBr)c1 | 85.8% |
| COc1cc(/C=N/Nc2ncc(-c3cc4cc5c(cc4o3)OCO5)s2)cc(OC)c1OC | 53% |
| O=C(Nc1cccc(C(F)(F)F)c1)Nc1cccc(C(F)(F)F)c1 | 1.97% (active) |
| Cc1cccc(Cc2cnc(NC(=O)/C=C/c3ccco3)s2)c1 | 28.2% |
| N#Cc1c(-c2ccccc2)cc(-c2ccc(Nc3nc(Nc4ccc(F)cc4)nc(Nc4ccc(F)cc4)n3)cc2)nc1N | 72.9% |
| O=[N+]([O-])c1ccc(OCCO)cc1 | 99.6% |
| COc1ccc(-c2nc3c(N)c(CO)c(C)nc3o2)cc1 | 86.6% |
| CCN1C(=O)N(CC)C2Nn3c(s/c(=C\c4cccc([N+](=O)[O-])c4)c3=O)=NC21 (stereo not given) | 57.7% |
| CN(C)c1ccc(-c2ccc3[nH]c(=O)nc(-c4ccccc4)c3c2)cn1 | 62.1% |
| COc1cc2ncn3c(=O)c4c5c(sc4nc3c2cc1OC)CCCC5 | 91.4% |
| COc1cc(/C=C/C(=O)N2CCN(C(=O)c3cc(OC)c(OC)c(OC)c3)CC2)ccc1OCCCN1C(=O)c2cccc3cccc(c23)C1=O | 106% |
| Clc1cccc(Cl)c1/C=C/c1cc(/C=C/c2c(Cl)cccc2Cl)[nH]n1 | 43.6% |
| CCCCCCCCn1ccc2cc(NC(=O)Cn3cc(CN4CCCC4)nn3)ccc21 | 87.3% |
| Cc1cc(NCCCCNc2ccnc3cc(Cl)ccc23)nc(Nc2ccc(C(=O)N3CCCCC3)cc2)n1 | 41.3% |
| O=c1[nH]nc(-c2ccccc2)c2c(-c3ccccc3)onc12 | 50.4% |
